Results filed as inconclusive are left out. Where a call stands in place of a potency, no number is given. Calls of active or inactive are those of the source. The call rests on the fitted dose curve; tested in HEK293 reporter line.
Experiment: qHTS for Inhibitors of the Functional Ribonucleoprotein Complex (vRNP) of Lassa (LASV) Arenavirus: Viability assay - alamar blue signal for LASV Primary Screen (AID 1347083); further: nearly all actives have a fitted effect of over 80% in size
Details: cell viability, alamar blue fluorescence (LASV minigenome counter-screen); series mostly up to 57.5 µM

| Compound | Potency |
| --- | --- |
| CCCCCN(CCCCC)C(=O)C(CCC(=O)O)NC(=O)c1ccc(Cl)c(Cl)c1 (stereo unspecified) | inactive |
| CCOCC(O)COc1ccc(NC(=O)CC[S+](C)C)cc1 (stereo unspecified) | inactive |
| Cc1ccc(CCn2c3c(c4cc(Cl)ccc42)CN(C)CC3)cn1 | inactive |
| COc1ccc2nc(NC(=O)Nc3ccccc3)sc2c1 | inactive |
| CN(C)[C@@H]1C(=O)C(C(=O)NCN2CCCC2)=C(O)[C@@]2(O)C(=O)C3=C(O)c4c(O)cccc4[C@@](C)(O)C3C[C@@H]12 (stereo partly specified) | inactive |
| Cc1c(Cn2ccnc2)c2ccccc2n1CCC(=O)O | inactive |
| CC1(C)CO[C@@H](CC(=O)O)CN1 | inactive |
| CN1C(=O)CC(c2ccccc2)C1=O (stereo unspecified) | inactive |
| C[C@@]12CCC[C@H]1[C@@H]1CC[C@H]3C[C@@H](O)CC[C@]3(C)[C@H]1CC2 | inactive |
| O=C(O)CP(=O)(O)O | inactive |
| CN(C)CC[C@@H](c1ccc(Cl)cc1)c1ccccn1 | inactive |
| Cc1ccc(Cl)c(OCC(O)CNC(C)(C)C)c1 (stereo unspecified) | inactive |
| CCCCCCCCCCCC[N+](C)(C)Cc1ccccc1 | inactive |
| Oc1cccc2[nH]ccc12 | inactive |
| NC(N)=N/N=C/c1c(Cl)cccc1Cl | inactive |
| CC(C)NC(=O)c1ccc(C=O)cc1 | inactive |
| CCn1c(=O)c2c(nc(C=Cc3ccc(OC)c(OC)c3)n2C)n(CC)c1=O | inactive |
| Oc1ccc(Cl)cc1Sc1cc(Cl)ccc1O | inactive |
| O=c1ccc2ccccc2o1 | inactive |
| CCN(CC)CCOc1ccccc1C(=O)CCc1ccccc1 | inactive |

From PubChem BioAssay (NCATS)
